± gives the standard deviation.

Consider 14 compounds from the supplement of paper PMC10646978.

Holding throughout (settings): modulator concentration 10 µM
The subject of test [1] is RAW-Dual (murine macrophage reporter line). As to the kind of experiment: NF-kB reporter (SEAP) activity fold change vs agonist alone; higher = enhanced NF-kB activity. In outline: (§1)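 RAW-Dual murine macrophage reporter cells were seeded at 50 000 per well in 384-well plates and pre-incubated 1 hour at 37 °C with compound pin-transferred to 10 μM final. After 1 hour, a PRR agonist was added and cells incubated overnight. Supernatant NF-κB (SEAP, QUANTI-Blue, 620 nm absorbance) and IRF (Lucia luciferase, QUANTI-Luc, luminescence) signals were divided by the mean agonist-only control on the same plate to give fold change. Two replicate plates were averaged, with errors by propagation.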

The test system is the same in test [2]. As to the kind of experiment: IRF reporter (Lucia luciferase) activity fold change vs agonist alone; higher = enhanced IRF activity. A digest of the protocol:
as §1

Test [3] has the same test system. Nature of the test: viability score (confluency relative to resting cells, overnight) (fraction); higher = more viable, active = viable (0.7 or more). A digest of the protocol: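 Overnight exposure to 10 μM final compound was carried out on RAW-Dual macrophages in 384-well plates. IncuCyte software generated two confluency masks over all wells imaged with IncuCyte. The viability score gives confluency in relation to resting cells. A compound met the cutoff if each mask exceeded 70% of resting cells.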

Where [4] appears, read: agonist: CpG ODN 1826 0.5 ug/mL.

`O=C(Nc1ccccc1)NC1CCS(=O)(=O)C1` (stereo not drawn): the NF-kB reporter in test [1] (setting [4]) is 1.02 ± 0.096; in test [1] (agonist: LPS 0.1 ug/mL) it was 1.09 ± 0.1; in test [1] (agonist: MPLA […]), 0.998 ± 0.042. For the same compound, the IRF reporter in test [2] (agonist: 3'3'-cGAMP 10 ug/mL) was determined as 0.97 ± 0.054; in test [2] (agonist: LPS 0.1 ug/mL), 0.889 ± 0.16; in test [2] (agonist: MPLA […]), 0.88 ± 0.18. The viability score in test [3] was 0.995 (active).
For `COc1ccc(Br)c(C(=O)N2CCCC2CS(=O)(=O)c2ccccc2)c1` (stereo not drawn), the NF-kB reporter came out at 0.982 ± 0.12 in test [1] (setting [4]), 1.08 ± 0.085 in test [1] (agonist: LPS 0.1 ug/mL) and 0.957 ± 0.075 in test [1] (agonist: MPLA […]). The figures for the IRF reporter in test [2] (agonist: 3'3'-cGAMP 10 ug/mL), in test [2] (agonist: LPS 0.1 ug/mL) and in test [2] (agonist: MPLA […]) were 0.988 ± 0.051, 0.984 ± 0.098 and 0.876 ± 0.11, respectively. In test [3], the viability score was 1 (active).
On to `C=C1CCC(OC(C)=O)C(C)=CCC2C1CC2(C)C` (stereo not drawn), for which the NF-kB reporter in test [1] (setting [4]) stood at 0.932 ± 0.086; in test [1] (agonist: LPS 0.1 ug/mL) it was 0.776 ± 0.1; in test [1] (agonist: MPLA […]), 0.752 ± 0.071. Also, the IRF reporter in test [2] (agonist: 3'3'-cGAMP 10 ug/mL) is 0.671 ± 0.038; in test [2] (agonist: LPS 0.1 ug/mL), 0.928 ± 0.17; in test [2] (agonist: MPLA […]), 0.779 ± 0.24. For the same compound, in test [3], the viability score is 1.03 (active).
As to `O=S(=O)(c1ccc(Cl)cc1)N1CCN(C2CC3CCC2C3)CC1` (stereo not drawn), the values for the NF-kB reporter in test [1] (setting [4]), in test [1] (agonist: LPS 0.1 ug/mL) and in test [1] (agonist: MPLA […]) were 0.926 ± 0.062, 0.994 ± 0.061 and 0.972 ± 0.068, respectively. For the same compound, the IRF reporter in test [2] (agonist: 3'3'-cGAMP 10 ug/mL) stood at 1.02 ± 0.037; in test [2] (agonist: LPS 0.1 ug/mL) it was 1.42 ± 0.14; in test [2] (agonist: MPLA […]), 1.24 ± 0.13. The viability score in test [3] is 0.984 (active).
For the compound `NC(=S)c1cc2ccc(O)cc2oc1=O`, the NF-kB reporter in test [1] (setting [4]) was found to be 0.808 ± 0.16; in test [1] (agonist: LPS 0.1 ug/mL), 1.01 ± 0.082; in test [1] (agonist: MPLA […]) it was 2.26 ± 1.2. Moreover, the IRF reporter in test [2] (agonist: 3'3'-cGAMP 10 ug/mL) worked out at 0.925 ± 0.043; in test [2] (agonist: LPS 0.1 ug/mL), 0.979 ± 0.12; in test [2] (agonist: MPLA […]), 1.05 ± 0.11. In addition, the viability score in test [3] was 1.01 (active).
Turning to `Cc1[nH]c2ccc(Br)cc2c(=O)c1CN1CCCCC1`, the NF-kB reporter in test [1] (setting [4]) was 0.828 ± 0.092; in test [1] (agonist: LPS 0.1 ug/mL) it was 0.97 ± 0.054; in test [1] (agonist: MPLA […]) it was 0.899 ± 0.054. Further, the IRF reporter was determined as 0.951 ± 0.035 in test [2] (agonist: 3'3'-cGAMP 10 ug/mL), 1.25 ± 0.17 in test [2] (agonist: LPS 0.1 ug/mL) and 0.92 ± 0.091 in test [2] (agonist: MPLA […]). Further, in test [3], the viability score was 1 (active).
For the compound `CC1=NN(C(=O)OC(C)(C)C)C(O)(c2ccncc2)C1` (stereo not drawn), the NF-kB reporter in test [1] (setting [4]) came out at 1.03 ± 0.084; in test [1] (agonist: LPS 0.1 ug/mL), 1.01 ± 0.1; in test [1] (agonist: MPLA […]), 0.886 ± 0.084. The results for the IRF reporter in test [2] (agonist: 3'3'-cGAMP 10 ug/mL), in test [2] (agonist: LPS 0.1 ug/mL) and in test [2] (agonist: MPLA […]) were 0.979 ± 0.081, 1.14 ± 0.14 and 1.22 ± 0.2, respectively. Also, the viability score in test [3] is 1.03 (active).
Regarding `CCOC(=O)C1=C(C)NC(C)=C(C(=O)OCC)C1c1ccc(Cl)c(Cl)c1`, the NF-kB reporter came out at 0.693 ± 0.23 in test [1] (setting [4]), 0.996 ± 0.078 in test [1] (agonist: LPS 0.1 ug/mL) and 0.832 ± 0.079 in test [1] (agonist: MPLA […]). The IRF reporter is 1.05 ± 0.045 in test [2] (agonist: 3'3'-cGAMP 10 ug/mL), 1.19 ± 0.19 in test [2] (agonist: LPS 0.1 ug/mL) and 1.37 ± 0.29 in test [2] (agonist: MPLA […]). Further, in test [3], the viability score was 0.998 (active).
As for `CCOc1ccc(CN(CCc2ccc3c(c2)OCO3)Cc2ccc3ccccc3c2)cc1`, the NF-kB reporter in test [1] (setting [4]) stood at 0.733 ± 0.083; in test [1] (agonist: LPS 0.1 ug/mL), 0.954 ± 0.063; in test [1] (agonist: MPLA […]), 0.781 ± 0.053. In addition, the IRF reporter in test [2] (agonist: 3'3'-cGAMP 10 ug/mL) turned out to be 0.197 ± 0.0058; in test [2] (agonist: LPS 0.1 ug/mL), 1.54 ± 0.2; in test [2] (agonist: MPLA […]), 1.2 ± 0.16. The viability score in test [3] was 0.989 (active).
In the case of `O=c1n(CCCN2CCN(c3cccc(Cl)c3)CC2)nc2ccccn12` [Prestw-292], the NF-kB reporter in test [1] (setting [4]) turned out to be 0.813 ± 0.062; in test [1] (agonist: LPS 0.1 ug/mL), 0.912 ± 0.067; in test [1] (agonist: MPLA […]), 0.899 ± 0.089. Besides, the IRF reporter in test [2] (agonist: 3'3'-cGAMP 10 ug/mL) was determined as 0.932 ± 0.041; in test [2] (agonist: LPS 0.1 ug/mL) it was 1.19 ± 0.14; in test [2] (agonist: MPLA […]), 1.19 ± 0.24. Moreover, in test [3], the viability score is 1.06 (active).
As for `CNC1CCCN(c2c(F)cc3c(=O)c(C(=O)O)cn(C4CC4)c3c2OC)C1` (stereo not drawn), the NF-kB reporter was 0.783 ± 0.095 in test [1] (setting [4]), 0.821 ± 0.04 in test [1] (agonist: LPS 0.1 ug/mL) and 1.12 ± 0.16 in test [1] (agonist: MPLA […]). The values for the IRF reporter in test [2] (agonist: 3'3'-cGAMP 10 ug/mL), in test [2] (agonist: LPS 0.1 ug/mL) and in test [2] (agonist: MPLA […]) were 1.02 ± 0.048, 1.35 ± 0.094 and 1.43 ± 0.14, respectively. Further, the viability score in test [3] was 0.999 (active).
As to `O=C1CCC(=O)N1CC(O)Cn1c2ccc(Cl)cc2c2cc(Cl)ccc21` (stereo not drawn), the NF-kB reporter in test [1] (setting [4]) was 0.671 ± 0.035; in test [1] (agonist: LPS 0.1 ug/mL) it was 0.816 ± 0.065; in test [1] (agonist: MPLA […]) it was 0.896 ± 0.05. For the same compound, the IRF reporter was 0.839 ± 0.04 in test [2] (agonist: 3'3'-cGAMP 10 ug/mL), 1.24 ± 0.25 in test [2] (agonist: LPS 0.1 ug/mL) and 1.19 ± 0.39 in test [2] (agonist: MPLA […]). Further, in test [3], the viability score is 0.922 (active).
Take `CCc1cc(=O)oc2cc(OCC(=O)OC(C)C)ccc12`: the NF-kB reporter in test [1] (setting [4]) was 0.827 ± 0.064; in test [1] (agonist: LPS 0.1 ug/mL) it was 0.857 ± 0.042; in test [1] (agonist: MPLA […]), 1.11 ± 0.096. The IRF reporter in test [2] (agonist: 3'3'-cGAMP 10 ug/mL) stood at 1.04 ± 0.048; in test [2] (agonist: LPS 0.1 ug/mL), 1.44 ± 0.096; in test [2] (agonist: MPLA […]), 1.73 ± 0.24. In addition, the viability score in test [3] was 1 (active).
Take `Clc1cccc(OCCCOc2cccc3cccnc23)c1`: the values for the NF-kB reporter in test [1] (setting [4]), in test [1] (agonist: LPS 0.1 ug/mL) and in test [1] (agonist: MPLA […]) were 0.586 ± 0.046, 1.13 ± 0.091 and 1.53 ± 0.17, respectively. The results for the IRF reporter in test [2] (agonist: 3'3'-cGAMP 10 ug/mL), in test [2] (agonist: LPS 0.1 ug/mL) and in test [2] (agonist: MPLA […]) were 0.948 ± 0.11, 1.18 ± 0.083 and 2.83 ± 0.56, respectively. The viability score in test [3] is 0.818 (active).
